Experimental data as given in PubChem BioAssay (NCI).
The panel holds about 83,000 compounds, 20% with a hit somewhere; the sample as a whole holds those more often.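 Single-dose data. Exposure time 48 hours. Values below 10 considered active.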 A number with no mark means an inactive call. Activity calls are given as the source filed them.

Key:
Experiment in all cases: NCI-60 one-dose screen, 48 h (100 = growth as untreated, 0 = no growth, -100 = all killed)
Conditions in all cases: 10 µM unless noted
[1] = tested on: DU-145 prostate
[2] = tested on: K-562 leukemia
[3] = tested on: MALME-3M melanoma
[4] = tested on: MDA-MB-231 breast
[5] = tested on: RXF 393 renal
[6] = tested on: SF-268 CNS
[7] = tested on: SF-539 CNS
[8] = tested on: UACC-257 melanoma
[9] = tested on: M14 melanoma
[10] = tested on: HCT-15 colon
[11] = tested on: HT29 colon
[12] = tested on: SNB-75 CNS
[13] = tested on: SNB-19 CNS
[14] = tested on: U251 CNS
[15] = tested on: PC-3 prostate
[16] = tested on: SK-MEL-5 melanoma
[17] = tested on: UACC-62 melanoma
[18] = tested on: LOX IMVI melanoma
[19] = tested on: SK-MEL-28 melanoma

Row | SMILES | growth [1] | growth [2] | growth [3] | growth [4] | growth [5] | growth [6] | growth [7] | growth [8] | growth [9] | growth [10] | growth [11] | growth [12] | growth [13] | growth [14] | growth [15] | growth [16] | growth [17] | growth [18] | growth [19]
1 | O=C(CS)OCC(COC(=O)CS)(COC(=O)CS)COC(=O)CS | 95.3% | 34.3% | 89.6% | 104% | 98.8% | 82.7% | 98.4% | 59.3% | 18.1% | 85% | 98.9% | 74.5% | 119% | 103% | 83.4% | 102% | 67.9% | 70.5% | 90.1%
2 | COc1ccc(C2C=C(c3ccc(Cl)cc3)N=C3SC=CN32)cc1 (centres undefined) | 129% | 104% | 108% | 112% | 122% | 119% | 104% | 108% | 109% | 110% | 106% | 86.7% | 115% | 105% | 86.7% | 111% | 116% | 99.6% | 97.6%
3 | Cc1cc(C)cc(CCCCCCCCCCCCCCCCCC(=O)O)c1 | 108% | 115% | 108% | 120% | 107% | 103% | 106% | 106% | 98% | 102% | 110% | 97.2% | 115% | 110% | 106% | 102% | 106% | 104% | 119%
4 | Cc1ccc(-c2cnc3sc4ccc(Cl)cc4n23)cc1 | 101% | 110% | 110% | 85% | 104% | 98.5% | 94.4% | 112% |  | 100% | 99.8% | 93.9% | 96.4% | 105% | 82.6% | 95.6% | 87.9% | 94.2% | 109%
5 | CCCN(CCC)CC(O)COc1ccccc1C(=O)Nc1ccccc1 (centres undefined) | 96.8% | 22.3% | 62% | 96.5% | 52.5% | 73.8% | 77.3% | 61.5% |  | 72.8% | 71.3% | 56.2% | 94.6% | 60.4% | 70.2% | 53.3% | 48.1% | 56.8% | 
6 | O=C(C(Br)C(Br)c1ccccc1)C(Br)C(Br)c1ccccc1 (centres undefined) | -26.4% (active) | -17.5% (active) | -69.5% (active) | -16.5% (active) | -85.1% (active) | -1.83% (active) | -42.5% (active) | -67.3% (active) |  | -66.4% (active) | -76% (active) | 60% | 72.8% | 4.89% (active) | -31.2% (active) | 2.03% (active) | -83.5% (active) | -79.1% (active) | -35.6% (active)
7 | Fc1cnccc1-c1nc2ccc3[nH]ncc3c2c2c1CCCC2 | 24.1% | 30.9% | 44.2% | 51.2% | -23.9% (active) | 31.9% | 5.76% (active) | 63% | 26% | 12.4% | 25.4% | -25.5% (active) |  | 29.6% | 27.1% | 29% | 17.3% | 22.8% | 24.3%
8 | CCN(CC)CCC(CNc1ccnc2cc(Cl)ccc12)c1ccc(O)cc1 (centres undefined) | 91.4% | 10.6% | 93.5% | 74.1% | 52.5% | 69.5% | 88.4% | 93.4% |  | 109% | 29.5% | 85.7% | 103% | 81.3% | 61.1% | 91.9% | 103% | 50.4% | 107%
9 | CC(=O)c1nn(-c2ccccc2)/c(=N\N=C\c2coc3ccc(F)cc3c2=O)s1 | 111% | 94.5% | 102% | 88.3% | 116% | 87.8% | 94.4% | 116% |  | 101% | 108% | 73.4% | 94.4% | 100% | 92.6% | 98.3% | 97.4% | 95.2% | 111%
